Results on 92 molecules are retold here after PubChem BioAssay AID1259313 (Sanford-Burnham Center for Chemical Genomics, 2017).

Among all 340,000 compounds or so, about 8,500 (2.5%) were called active.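 The calls were made as follows: active = melting temperature shift of at least 10% of the positive control shift, at one fixed dose; inactive = the rest.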 This excerpt belongs to a sample that is enriched for actives.

This assay relates to Glutamate receptor ionotropic, NMDA 3A (GRIN3A) ligand-binding domain. As to the kind of experiment: binders of NR3A ligand-binding domain, primary screen, biophysical, differential scanning fluorimetry, uHTS (AID 1259313). The conditions noted are these: NR3A LBD differential scanning fluorimetry, at 25 µM, stronger effect = higher value, 0% = protein alone, 100% = glycine-bound protein. On the technique in general: In DSF a fluorescence change marks the thermal transition of the protein.
As for `COc1cccc(CNS(=O)(=O)c2ccc3c(c2)CC(C)N3C(C)=O)c1` (configuration not stated), the Tm shift relative to glycine control was 2.23% (inactive). With `CN(C)S(=O)(=O)N1CCC(Oc2cccc(C(=O)NCCCC3CCCC3)c2)CC1`, the Tm shift relative to glycine control is 0.18% (inactive). Then `O=C(O)c1ccc(/C=N/NC(=O)c2ccc(Br)cc2)cc1`, with -0.55% (inactive). Consider `Cc1cccc(NC(=S)NCc2ccc3[nH]c4c(c3c2)CCCC4)c1`, for which the Tm shift relative to glycine control was 16.4% (active). Take `CCC(C)(C)NC(=O)C(c1cccc(OC)c1OC)N(CC(C)C)C(=O)CCC(=O)Nc1cc(C)on1` (configuration not stated): the Tm shift relative to glycine control is -1.85% (inactive).

Turning to `COc1ccccc1N1CCN(/N=C/c2ccc(O)cc2O)CC1`, the Tm shift relative to glycine control was 1.98% (inactive).

In the case of `COc1ccc(NC(=O)COC(=O)CNC(=O)C2CCCCC2)cc1`, the Tm shift relative to glycine control is -0.45% (inactive). As for `O=C(Nc1ccc(Cl)cn1)c1ccc2c(c1)OCCO2`, the figure is -0.17% (inactive); as for `N#Cc1ccccc1NC(=O)c1ccc2c(c1)OCO2`, -0.66% (inactive); as for `CCN(Cc1ccncc1)C(=O)c1cccc(S(=O)(=O)N2CCOCC2)c1`, 0.46% (inactive). On to `O=C(COC(=O)Cn1cnc2ccccc21)Nc1cccc2c1C(=O)c1ccccc1C2=O`, for which the Tm shift relative to glycine control is -5.74% (inactive).

For `CN(C(=O)CSc1nnc(-c2ccc3c(c2)OCO3)o1)C1CCS(=O)(=O)C1` (configuration not stated), the Tm shift relative to glycine control is 1.73% (inactive). As to `CCn1c(SCc2ccccc2)nc2cc(OC)c(OC)cc2c1=O`, the Tm shift relative to glycine control was -6.11% (inactive). For the molecule `COc1ccc2nc(Nc3nc4cc5c(cc4s3)OCCO5)sc2c1`, the Tm shift relative to glycine control was 12.4% (active). For `COc1ccccc1-n1cnc2cc(NS(=O)(=O)c3ccccc3)ccc21`, the Tm shift relative to glycine control is 0.96% (inactive).

On to `COC(=O)c1c(NC(C)=O)sc(C(=O)Nc2ccccc2OC)c1C`, for which the Tm shift relative to glycine control is -3.42% (inactive).

On to `CN(C)c1ccc(/C=C/C(=O)c2ccc(O)cc2)cc1[N+](=O)[O-]`, for which the Tm shift relative to glycine control is 5.36% (inactive).

As to `Cc1ccc(C(=O)COC(=O)CCN2C(=O)C3C4CC(C(Br)C4Br)C3C2=O)cc1` (configuration not stated), the Tm shift relative to glycine control is 18% (active). Take `Cc1csc(NC(=O)c2ccc(-c3ccc(Cl)cc3Cl)o2)n1`: the Tm shift relative to glycine control is -7.24% (inactive). For `Cc1ccc2nc(/C(C#N)=C\c3ccc(OC(=O)c4cccs4)cc3)[nH]c2c1`, the Tm shift relative to glycine control is -1.46% (inactive).

In the case of `CC(Oc1cccc(NC(=O)c2cccs2)c1)C(=O)c1ccccc1` (configuration not stated), the Tm shift relative to glycine control was -12.8% (inactive). Consider `Oc1ccc(-c2nnc(Nc3ccccc3)c3ccccc23)cc1`, for which the Tm shift relative to glycine control is -0.38% (inactive).

Consider `COc1cc(NC(=O)c2cccs2)ccc1NC(=O)c1ccccc1Cl`, for which the Tm shift relative to glycine control was 11.9% (active).

As to `Cc1ccc(N2CC(C(=O)NCCS(=O)(=O)N3CCN(c4ccccc4)CC3)CC2=O)cc1` (configuration not stated), the Tm shift relative to glycine control is 0.09% (inactive). With `O=C(CN(CC1CCCO1)C(=O)CNS(=O)(=O)c1ccc(Cl)cc1)NCc1ccccc1` (configuration not stated), the Tm shift relative to glycine control is 2.76% (inactive). Take `O=C(Cn1cnc2c(OCc3ccccc3)ncnc21)NCc1nc2ccccc2[nH]1`: the Tm shift relative to glycine control is -0.08% (inactive). As for `Cc1cc([N+](=O)[O-])ccc1NS(=O)(=O)c1ccccc1`, the Tm shift relative to glycine control is -13.4% (inactive). As to `COc1ccc2[nH]c3c(C)c4cc[n+](C)cc4c(C)c3c2c1`, the Tm shift relative to glycine control is -0.08% (inactive). Regarding `Cc1cccc(NC(=S)Nc2ccc(Cl)c(Cl)c2)c1`, the Tm shift relative to glycine control was 14.9% (active). Regarding `COCCN1C(=O)N(c2ccc(Cl)cc2)C(=O)C1CC(=O)Nc1cc(OC)cc(OC)c1` (configuration not stated), the Tm shift relative to glycine control is 0.08% (inactive). On to `O=C(NC(=S)Nc1cccc(-c2ccc(CO)o2)c1)c1cccs1`, for which the Tm shift relative to glycine control was -18.4% (inactive).

`O=C(CCCN1C(=O)CSc2ncccc21)N1CCN(c2cccc(C(F)(F)F)c2)CC1`: the Tm shift relative to glycine control was -1.45% (inactive). In the case of `O=C(O)c1ccc2c(c1)C(=O)N(NC(=O)c1ccc(O)cc1)C2=O`, the Tm shift relative to glycine control is 0.18% (inactive). Turning to `Cc1cc(C)c(C#N)c(SCS(=O)c2ccc(C(C)(C)C)cc2)n1` (configuration not stated), the Tm shift relative to glycine control is 1.37% (inactive). As for `O=S(=O)(c1ccc(F)cc1)N1CCN(C(=S)NC2CCCC2)CC1`, the Tm shift relative to glycine control was 1.46% (inactive). As for `CN(NC(=O)c1ccccc1)c1nc2ccccc2nc1C(F)(F)F`, the figure is 11.4% (active).

Take `COC(=O)c1ccc(CN(c2ccccc2OC)S(=O)(=O)c2cccs2)o1`: the Tm shift relative to glycine control is 0% (inactive). `O=S(=O)(c1ccc(Cl)cc1)N1CCCN(c2ccc(C(F)(F)F)cn2)CC1`: the Tm shift relative to glycine control is -4.38% (inactive). For `CC12C(=O)N(n3cnnc3)C(=O)C1C1C=CC2C1` (configuration not stated), the Tm shift relative to glycine control is 0.47% (inactive). As for `Cc1nc([N+](=O)[O-])c(NCCCO)n1Cc1ccccc1`, the Tm shift relative to glycine control was -1.5% (inactive). Then `C=C(C)C1CC=C(C)/C(=N/NC(=O)CCCNc2cccc(C)c2)C1` (configuration not stated), with -0.09% (inactive). As for `Cc1nc2ccccn2c(=O)c1NC(=O)c1cccs1`, the figure is 2.62% (inactive). With `CN(C)N=Nc1ccc2nc[nH]c2c1`, the Tm shift relative to glycine control was -1.21% (inactive).

As for `Cc1ccc(NC(=O)CSCC(=O)N2CCOCC2)cc1`, the Tm shift relative to glycine control is 1.21% (inactive). Regarding `Cn1cccc1C(=O)OCC(=O)NCCc1ccccc1`, the Tm shift relative to glycine control was -0.25% (inactive). Take `COC(=O)CSc1ccc2nnc(CCNS(=O)(=O)c3ccc(C)cc3)n2n1`: the Tm shift relative to glycine control was -0.94% (inactive). Regarding `Cc1cc(=O)oc2cc(OC(C)C(=O)NCCc3ccc(S(N)(=O)=O)cc3)ccc12` (configuration not stated), the Tm shift relative to glycine control was -2.25% (inactive). As to `Cc1cc([N+](=O)[O-])ccc1NC(=O)c1ccc(NC(=O)C(C)C)cc1`, the Tm shift relative to glycine control was 13.6% (active). For the molecule `Cc1ccc(NC(=O)CN(C)Cc2ccc(F)cc2)c([N+](=O)[O-])c1`, the Tm shift relative to glycine control was 12.7% (active). With `O=C(Nc1ccccc1C(=O)Nc1ccncc1)c1ccc([N+](=O)[O-])cc1`, the Tm shift relative to glycine control is -13.8% (inactive). For `CN(C)Cc1c(C(=O)N/N=C/c2ccccc2OCc2ccc(F)cc2)nnn1-c1nonc1N`, the Tm shift relative to glycine control is 2.67% (inactive). Turning to `CCN1CCN(c2nc(Nc3cccc(F)c3)nc(N)c2[N+](=O)[O-])CC1`, the Tm shift relative to glycine control was 0.95% (inactive). Consider `Nc1nonc1-n1nnc(C(=O)N/N=C/C2CCCCC2)c1-c1ccccc1`, for which the Tm shift relative to glycine control was 0.68% (inactive).

As to `O=C(Nn1cc(C(=O)N2CCN(c3ccccc3F)CC2)c2ccccc2c1=O)c1cnccn1`, the Tm shift relative to glycine control was -1.41% (inactive). Regarding `CC(=O)Nc1ccc(CN2CCN(Cc3ccc(F)c(F)c3)C(CCO)C2)cc1` (configuration not stated), the Tm shift relative to glycine control was -0.08% (inactive). For the molecule `CC(C(=O)NC1CCS(=O)(=O)C1)N1C(=O)/C(=C/c2ccc(Cl)cc2)SC1=S` (configuration not stated), the Tm shift relative to glycine control was -5.79% (inactive). For the molecule `O=C(CCNC(=O)c1ccccc1)NN=Cc1ccc(Br)o1`, the Tm shift relative to glycine control was -3.41% (inactive).

As for `Cc1cc(Nc2ccc(Br)cc2)nc2ccccc12`, the Tm shift relative to glycine control is 45.6% (active).

As for `COc1ccc(NC(=O)CN(C)C(=O)/C=C/c2cn(Cc3ccccc3)nc2-c2cccnc2)cc1`, the Tm shift relative to glycine control was -0.36% (inactive). `COCCNC(=O)Nc1ccc2nc(-c3ccco3)c(-c3ccco3)nc2c1`: the Tm shift relative to glycine control was -1.95% (inactive). As to `COc1cc(/C=N/O)cc(Br)c1OS(=O)(=O)c1ccc(C)cc1`, the Tm shift relative to glycine control is -0.94% (inactive). As for `CSc1ncccc1C(=O)Nc1nc2ccc(F)cc2s1`, the figure is 11.6% (active); as for `COc1cc(CC(=O)Nc2nc(-c3ccc(F)c(F)c3)cs2)cc(OC)c1OC`, -3.34% (inactive); as for `CC(C)C(C(=O)NCc1ccco1)N(CC1CCCO1)C(=O)CNS(=O)(=O)c1ccc(F)cc1` (configuration not stated), 0.85% (inactive).

As to `Cc1ccc(C(=O)OCC(=O)Nc2ccc(Cl)cn2)cc1S(=O)(=O)N1CCOCC1`, the Tm shift relative to glycine control is 3.32% (inactive).

As for `C[C@@H](Nc1nc(-c2ccccc2)nc2c1oc1ccccc12)C(=O)O`, the Tm shift relative to glycine control is 5.42% (inactive).

For `Cc1ccc(NC(=O)COC(=O)CN2CCCCCC2=O)c(C)c1`, the Tm shift relative to glycine control is -0.17% (inactive). Then `Cc1ccc2nc(-c3ccc(NC(=O)c4cccnc4)cc3)oc2c1`, with 24% (active); and `COc1cccc(NC(=O)CN(C)C(=O)/C=C/c2cc(OC)ccc2OC)c1`, with -3.12% (inactive); and `CC1(NC(=O)CCS(=O)(=O)c2ccc(Cl)cc2)CCS(=O)(=O)C1` (configuration not stated), with 1.08% (inactive). Then `COc1cccc(/C=N/Nc2ncc(C(F)(F)F)cc2Cl)c1O`, with 24.2% (active); and `COc1ccc(CN2CC(C(=O)NCCc3ccc(Cl)cc3)CC2=O)cc1` (configuration not stated), with -2.13% (inactive); and `O=C(NC(Cc1ccc(O)cc1)C(=O)O)/C(=C/c1ccccc1)NC(=O)c1ccccc1` (configuration not stated), with -1.28% (inactive). In the case of `CCOc1cccc2cc(C(=O)OCC(=O)Nc3c(C)cccc3CC)c(=O)oc12`, the Tm shift relative to glycine control is -0.27% (inactive). As to `CCCN1C(=O)C(NS(=O)(=O)c2ccc(N)cc2)(C(F)(F)F)C(C(=O)OC)=C1C` (configuration not stated), the Tm shift relative to glycine control is 13.6% (active). Then `COc1ccc(CNC(=O)C[C@H]2C[C@H](C(=O)N3CCOCC3)[C@@]3(CCC4CCCC4)c4[nH]c5ccc(Cl)cc5c4CCN3C2=O)cc1OC`, with 10% (active). With `CCc1ccnc(NS(=O)(=O)c2ccc3c(c2)OCCO3)c1`, the Tm shift relative to glycine control was -2.2% (inactive). Turning to `Cc1ccc(S(=O)(=O)N2CCC3(CC2)OCCO3)c(C)c1`, the Tm shift relative to glycine control was -0.77% (inactive). Turning to `CCOc1cc(CNn2c(C)nnc2SCC(=O)NC(C)(C)C)ccc1OCC(=O)NC(C)(C)C`, the Tm shift relative to glycine control is -4.76% (inactive). Regarding `Cc1ccc(Br)c(NS(=O)(=O)c2cccc(C(=O)N3CCNC(=O)C3)c2)c1`, the Tm shift relative to glycine control was -2.24% (inactive).

Regarding `Cc1ccc(NC(=O)Cn2nnc(C(=O)NCc3ccco3)c2N)c(C)c1`, the Tm shift relative to glycine control is 1.53% (inactive). As for `O=C(N/N=C/c1ccc(Cl)cc1)c1nc2ccc([N+](=O)[O-])cc2c(=O)[nH]1`, the Tm shift relative to glycine control was 1.51% (inactive). As to `O=C(NNc1c2ccccc2nc2ccccc12)c1cc2ccccc2cc1O`, the Tm shift relative to glycine control is 30.2% (active). For `CCOc1ccc(S(=O)(=O)Nc2nccs2)cc1`, the Tm shift relative to glycine control was -0.76% (inactive). In the case of `CCOCCCNC(=O)C(NC(=O)CNC(=O)c1ccccc1)c1ccc(C)cc1` (configuration not stated), the Tm shift relative to glycine control was -0.17% (inactive). Consider `O=[N+]([O-])c1ccc(C=NN=Cc2ccc([N+](=O)[O-])cc2)cc1`, for which the Tm shift relative to glycine control is 12.6% (active). On to `COCCNc1nc(N)c([N+](=O)[O-])c(N2CCCCCC2)n1`, for which the Tm shift relative to glycine control was 0.58% (inactive).

Turning to `O=C(Nc1cccc(F)c1)c1cc(-c2ccco2)nc2ccccc12`, the Tm shift relative to glycine control is 11.7% (active). For `Cc1nn(-c2ccccc2)c(Cl)c1/C=C/C(=O)c1ccc(O)cc1`, the Tm shift relative to glycine control is 15.2% (active). As to `Cc1ccc(NC(=O)Nc2cc(-c3ccccc3)nn2C)cc1Cl`, the Tm shift relative to glycine control is 47.8% (active).

`O=C(Oc1ccc(-c2nnco2)cc1)c1ccc(F)c(S(=O)(=O)N2CCOCC2)c1`: the Tm shift relative to glycine control is 0.78% (inactive). On to `CCc1nc(Nc2ccc3nccnc3c2)c2oc3ccccc3c2n1`, for which the Tm shift relative to glycine control is -14.2% (inactive).
